Results published in PubChem BioAssay AID1645838 (ICCB-Longwood Screening Facility, Harvard Medical School, 2021).
Where “and” joins values, the source holds several entries; their conditions need not be identical. Identical values can stand only once. In all, about 2,000 compounds went through this assay and about 100 (5%) were called active. No stated cut-off is given here; in the data, active means z-score above about 2; inactive means the rest. For the sample, actives were picked, then their nearest neighbours and some compounds at random.

Experiment: modulators of mitochondrial supercomplex assembly, cell-based, luminescence, Hoechst nuclei count (AID 1645838);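 further: control cybrid cells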;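 on z-score: higher means more mitochondrial supercomplex formation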
Details: Cells, luminescence/Hoechst cell count ratio, supercomplex reporter; for z-score: stronger effect = higher value; for cell count: measured here: cell number, Hoechst nuclei count
[1] = library stock concentration (final well concentration not given) 80 uM
[2] = library stock concentration (final well concentration not given) 400 uM
[3] = library stock concentration (final well concentration not given) 2 mM
[4] = library stock concentration (final well concentration not given) 10 mM
[5] = library stock concentration (final well concentration not given) 46 uM
[6] = library stock concentration (final well concentration not given) 278 uM
[7] = library stock concentration (final well concentration not given) 1.67 mM

For Cc1ccc(-c2ccc3c(c2)C=C(C(=O)Nc2ccc(C[N+](C)(C)C4CCOCC4)cc2)CCC3)cc1, the z-score [1] was 0.0335 (inactive), the z-score [2] was -0.0352 (inactive) and the z-score [3] was 0.025 (inactive). For the same compound, the z-score [4] was 0.462 (inactive), the cell count [1] was 6000 and the cell count [2] was 5610. It also gave a cell count [3] of 5740 and a cell count [4] of 4810.
For CCCCc1ccc(O)cc1O, the z-score [1] was -0.0561 (inactive), the z-score [2] was -0.187 (inactive) and the z-score [3] was -0.116 (inactive). The z-score [4] was -0.378 (inactive), the cell count [1] was 5090 and the cell count [2] was 5680. The cell count [3] was 5060 and the cell count [4] was 5370.
In the case of CCC1C(=O)N(C)c2cnc(Nc3ccc(C(=O)NC4CCC(N5CCN(CC6CC6)CC5)CC4)cc3OC)nc2N1C(C)C (stereo unspecified), the outcome (library stock 80 µM) is reported as “inactive; censored for cell count”, the outcome (library stock 400 µM) is reported as “inactive; censored for cell count” and the outcome (library stock 2 mM) is reported as “inactive; censored for cell count”. The outcome (library stock 10 mM) was “inactive; censored for cell count”.
For CC(C)c1ccc(-c2cc(=O)c3ccccc3o2)cc1, the z-score [1] was 0.0844 (inactive), the z-score [2] was 1e-05 (inactive) and the z-score [3] was -0.0931 (inactive). For the same compound, the z-score [4] was -0.264 (inactive), the cell count [1] was 5390 and the cell count [2] was 5660. For the same compound, the cell count [3] was 5670 and the cell count [4] was 5910.
In the case of CCc1nc(N)nc(N)c1-c1ccc(Cl)cc1, the z-score [5] is reported as -0.369 (inactive), the z-score [6] is reported as -0.308 (inactive) and the z-score [7] is reported as -0.256 (inactive). For the same compound, the z-score [4] was 2.87 (active), the cell count [5] was 6220 and the cell count [6] was 5950. The cell count [7] was 4990 and the cell count [4] was 2210.
For Cc1nc(C(=O)N2CCCC2Cc2nnc(-c3ccccc3)o2)c(-c2ccccc2F)s1 (stereo unspecified), the z-score [1] was -0.436 (inactive), the z-score [2] was -0.462 (inactive) and the z-score [3] was -0.287 (inactive). For the same compound, the z-score [4] was -0.37 (inactive), the cell count [1] was 6270 and the cell count [2] was 5950. For the same compound, the cell count [3] was 5640 and the cell count [4] was 5740.
For CCCCC[C@H](O)/C=C/[C@H]1C(=O)C[C@H](O)[C@@H]1C/C=C\CCCC(=O)OCC(O)CO (stereo partly specified), the z-score was 0.539 (inactive) and the cell count was 4970.
For CCCCC[C@H](O)/C=C/[C@@H]1[C@@H](C/C=C/CCCC(=O)O)[C@@H](O)C[C@H]1O, the z-score was -0.886 (inactive) and -1.17 (inactive) and the cell count was 5940 and 5560.
For COc1ccc(C(=O)Nc2sc(Nc3ccccc3)nc2C(N)=O)cc1, the z-score [1] was 0.24 (inactive), the z-score [2] was 0.382 (inactive) and the z-score [3] was -0.143 (inactive). The z-score [4] was 1.05 (inactive), the cell count [1] was 4690 and the cell count [2] was 4800. The cell count [3] was 4780 and the cell count [4] was 4300.
For CC(=O)Nc1ccc(C(=O)Nc2sc(Nc3ccccc3)nc2C(N)=O)cc1, the z-score [1] was 0.365 (inactive), the z-score [2] was 0.37 (inactive) and the z-score [3] was 2.89 (active). The z-score [4] was 5.1 (active), the cell count [1] was 5180 and the cell count [2] was 5070. For the same compound, the cell count [3] was 3500 and the cell count [4] was 2950.
In the case of CC(=O)Nc1ccc(NC(=S)NC(=O)c2ccc(C(C)(C)C)cc2)cc1, the z-score is reported as 1.3 (inactive) and the cell count is reported as 5410.
With CCCCC[C@H](O)CC[C@@H]1[C@@H](CCCCCCC(=O)O)[C@@H](O)C[C@H]1O the z-score was -0.187 (inactive) and the cell count was 5660.
In the case of COc1cc(Nc2ncc(F)c(Nc3ccc4c(n3)NC(=O)C(C)(C)O4)n2)cc(OC)c1OC, the z-score [1] is reported as -0.348 (inactive), the z-score [2] is reported as -0.268 (inactive) and the z-score [3] is reported as 0.433 (inactive). The z-score [4] was 2.15 (active), the cell count [1] was 4400 and the cell count [2] was 3910. For the same compound, the cell count [3] was 3800 and the cell count [4] was 1990.
For CCCCCCCCCCCCCCNC(=O)C1CCCCC1, the z-score was -0.131 (inactive) and the cell count was 5060.
In the case of COc1cc(C(C)C)c2c(c1)S(=O)(=O)N(COc1cc(=O)n3cccc(OCCN4CCCCC4)c3n1)C2=O, the z-score [5] is reported as -0.456 (inactive), the z-score [6] is reported as -0.0963 (inactive) and the z-score [7] is reported as -0.654 (inactive). For the same compound, the z-score [4] was -0.644 (inactive), the cell count [5] was 7070 and the cell count [6] was 6790. For the same compound, the cell count [7] was 6790 and the cell count [4] was 5780.
With CC(=O)c1c(C)c2cnc(Nc3ccc(N4CCNCC4)cn3)nc2n(C2CCCC2)c1=O the z-score [5] was -0.186 (inactive), the z-score [1] was -0.0747 (inactive) and the z-score [6] was 0.0516 (inactive). The z-score [2] was 0.049 (inactive), the z-score [7] was 1.11 (inactive) and the z-score [3] was 0.264 (inactive). The z-score [4] was -0.00116 (inactive) and 1.25 (inactive), the cell count [5] was 4850 and the cell count [1] was 4290. The cell count [6] was 4600, the cell count [2] was 4340 and the cell count [7] was 3490. For the same compound, the cell count [3] was 4140 and the cell count [4] was 4170 and 3080.
In the case of CN(C)C(=O)c1cc2cnc(Nc3ccc(N4CCNCC4)cn3)nc2n1C1CCCC1, the z-score [1] is reported as 0.288 (inactive), the z-score [2] is reported as 0.657 (inactive) and the z-score [3] is reported as 1.74 (inactive). For the same compound, the z-score [4] was 2.33 (active), the cell count [1] was 5680 and the cell count [2] was 5400. For the same compound, the cell count [3] was 4600 and the cell count [4] was 3840.
In the case of CCCCC/C=C\C/C=C\C/C=C\C/C=C\CCCCN1C(=O)C=CC1=O, the z-score is reported as 0.0996 (inactive) and the cell count is reported as 4710.
With Nc1nc2c([nH]c(=O)n2[C@H]2C[C@H](O)[C@@H](CO)O2)c(=O)[nH]1 the z-score was -0.23 (inactive) and the cell count was 5380.
For O=C(Nc1ccc(N2CCOCC2)cc1)c1n[nH]c2ccccc12, the z-score [1] was 0.294 (inactive), the z-score [2] was 0.396 (inactive) and the z-score [3] was -0.44 (inactive). For the same compound, the z-score [4] was 0.0641 (inactive), the cell count [1] was 5020 and the cell count [2] was 4770. For the same compound, the cell count [3] was 4900 and the cell count [4] was 4350.
For CCCCC[C@H](O)/C=C/[C@H]1C(=O)C[C@H](O)[C@@H]1CCCCCCCO, the z-score was 0.644 (inactive) and the cell count was 4950.
In the case of O=C(Nc1cccc(Nc2ncc(Br)c(NCCc3cnc[nH]3)n2)c1)N1CCCC1, the outcome (library stock 10 mM) is reported as “inactive; censored for cell count”, the z-score [5] is reported as -0.139 (inactive) and the z-score [1] is reported as -0.647 (inactive). For the same compound, the z-score [6] was 0.0145 (inactive), the z-score [2] was -0.129 (inactive) and the z-score [7] was 3.24 (active). For the same compound, the z-score [3] was 0.129 (inactive), the cell count [5] was 5940 and the cell count [1] was 4860. For the same compound, the cell count [6] was 6000, the cell count [2] was 4520 and the cell count [7] was 2060. It also gave a cell count [3] of 3760.
For O=C(O)CCC/C=C\CC1C(=O)C[C@@H](O)[C@@H]1/C=C/[C@@H](O)COc1ccccc1 (stereo partly specified), the z-score was 0.988 (inactive) and the cell count was 5150.
In the case of CCN(CC)C(=O)CCC/C=C\C[C@@H]1[C@@H](/C=C/[C@@H](O)CCc2ccccc2)[C@H](O)C[C@@H]1O, the z-score is reported as 0.309 (inactive) and the cell count is reported as 5000.
For CCCCCCCC/C=C\CCCCCCCCCCCC(N)=O, the z-score was -0.128 (inactive) and the cell count was 5640.
With CCCCCCCCCCCCCCCCCC(=O)NCCO the z-score was -0.675 (inactive) and the cell count was 6070.
With O=C(C(=O)c1ccc(Cl)cc1)c1ccc(Cl)cc1 the z-score [5] was 0.501 (inactive), the z-score [6] was 0.0434 (inactive) and the z-score [7] was 0.0353 (inactive). For the same compound, the z-score [4] was -0.186 (inactive), the cell count [5] was 6500 and the cell count [6] was 6290. For the same compound, the cell count [7] was 6800 and the cell count [4] was 6380.
With NC(=NCC[C@H](N)C(=O)O)NO the z-score was -0.121 (inactive) and the cell count was 4620.
With CCN(CC)c1ccc(C=NNC(=O)c2ccc(O)cc2)cc1 the z-score [5] was -0.275 (inactive), the z-score [6] was -0.201 (inactive) and the z-score [7] was -0.4 (inactive). For the same compound, the z-score [4] was 2.2 (active), the cell count [5] was 6830 and the cell count [6] was 6590. It also gave a cell count [7] of 6690 and a cell count [4] of 3360.
For CCC(=C(CC)c1ccc(O)cc1)c1ccc(O)cc1, the z-score [1] was 0.303 (inactive), the z-score [2] was 0.161 (inactive) and the z-score [3] was -0.198 (inactive). The z-score [4] was -1.11 (inactive), the cell count [1] was 5780 and the cell count [2] was 5910. It also gave a cell count [3] of 5930 and a cell count [4] of 5450.
With CCCCC/C=C\C/C=C\C/C=C\C/C=C\CCCCNC(=O)c1ccc(O)cc1 the z-score was -0.229 (inactive) and the cell count was 5700.
